Compound activity as filed in PubChem BioAssay.
dFosB activator: activators of delta FosB homodimer, primary screen, biochemical, fluorescence polarization, TAMRA-CDK5 oligo, single point | Protein FosB (Mus musculus), P13346 | purified delta FosB; percent of positive-control signal above neutral wells | activation, % at 25 µM | 0.99% of 340,000 active;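 active means mean activation above about 17%, with every replicate also reaching it, limit read from the data, passing the limit was not always enough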
p47phox inh: p47phox/p22phox peptide binding inhibitors, primary screen, biochemical, uHTS, NADPH oxidase regulatory subunit; 0.53% of 220,000 active; inhibition, % at 24.7 µM; Neutrophil cytosol factor 1 (Homo sapiens), P14598; AID 1274, 2008; fluorescence polarization, 2 h;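 active means inhibition above about 30%, limit read from the data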;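 further: 0% = p47phox with labelled peptide and 100% = labelled peptide alone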
14-3-3 Bad inh: inhibitors of 14-3-3 zeta/Bad binding, primary screen, biochemical, TR-FRET, bovine 14-3-3 zeta. 14-3-3 protein zeta/delta (Bos taurus), P63103. TR-FRET 14-3-3zeta/Dy647-pBad peptide displacement, 1 h. inhibition, % at 21.7 µM. 0.71% of 220,000 active. AID 781, 2007;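 active means inhibition above about 70%, limit read from the data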;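 further: 0% = full 14-3-3 plus peptide FRET controls and 100% = background without 14-3-3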
Target sequence (P63103 whole entry, looked up): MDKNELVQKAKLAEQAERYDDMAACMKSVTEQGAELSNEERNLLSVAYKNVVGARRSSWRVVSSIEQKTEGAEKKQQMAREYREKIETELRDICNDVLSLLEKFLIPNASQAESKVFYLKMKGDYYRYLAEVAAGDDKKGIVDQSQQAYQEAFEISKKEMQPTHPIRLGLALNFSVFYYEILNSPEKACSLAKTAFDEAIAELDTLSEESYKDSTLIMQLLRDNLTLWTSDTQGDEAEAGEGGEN
Efa HMGR inh: inhibitors of E. faecalis class II HMGR, primary screen, biochemical, Enterococcus faecalis | HMG-CoA reductase (Enterococcus faecalis, mvaE) | inhibition, % at 10 µM | 0.41% of 190,000 active | AID 1066, 2008 | purified E. faecalis HMGR, NADPH absorbance 340 nm kinetic;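 active means inhibition above a set limit, the median over all tested compounds plus 3 SD, cut at about 9.5% in these data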;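 further: enzyme runs in reverse so mevalonate oxidation gives rising NADPH absorbance; 0% = complete reaction with DMSO and 100% = background rate lacking mevalonate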
* hit, by the source's call; · = no result shown; [ ] = dose if it differs, or a comment. Sampled rows, rich in hits. Any-hit rate of the full collection: about 1.9%.

SMILES | dFosB activator | p47phox inh | 14-3-3 Bad inh | Efa HMGR inh
Cc1cccc(NC(=O)CN2C(=O)N/C(=C/c3cc(C)n(-c4ccncc4)c3C)C2=O)c1 | 9 | 46* | 24 | -5
Cn1c(SCC(=O)N2CCc3ccccc32)nc2cccnc21 | -5 | -3 | 1 | 0
NC(=O)CSc1nnc(-c2ccc([N+](=O)[O-])cc2)o1 | 0 | 1 | 1 | 14*
O=c1c(O)cccc2cc(O)c(O)c(O)c12 | -11 | -25 | 94* | ·
Cc1nc(NC(=O)c2ccc(Br)o2)ccc1Br | 1 | · | · | ·
O=C(c1cccs1)N1CCc2c([nH]c3ccccc23)C1c1ccc(Cl)cc1 (stereo not drawn) | -6 | 31* | -5 | 8
CCn1c(CSc2nc3ccccc3[nH]2)nc2cc(C(=O)O)ccc21 | -34 | 13 | 35 | -2
O=C1CSC(c2cccnc2)N1c1ccc(F)cc1 (stereo not drawn) | 2 | -6 | -2 | 1
CC(=O)Nc1ccc(NC(=O)c2cc(-c3cc(C)cc(C)c3O)n[nH]2)cc1 | 22* | · | · | ·
NC(=O)COC(=O)CN1C(=O)C2CCCCC2C1=O (stereo not drawn) | -4 | 4 | 2 | 0
COc1cccc(C(=O)Nc2ccc(F)c(F)c2F)c1 | -1 | -8 | -2 | -4
C/C(=N/NS(=O)(=O)c1ccc(Cl)cc1)c1ccc2c(c1)OCO2 | -1 | · | · | ·
COCCNC(=O)c1onc(CSc2ccc(F)c(F)c2)c1C(=O)O | 2 | 6 | 77* | 5
Cc1ccc(NC(=O)CN2C(=O)/C(=C3\SC(=S)N(C4CCS(=O)(=O)C4)C3=O)c3ccccc32)cc1 (stereo not drawn) | 6 | 76* | 93*[fluorescence artefact?] | 0
COCCn1nnnc1C(c1ccccc1OC)N1CCN(c2ccccc2F)CC1 (stereo not drawn) | -9 | -3 | 74* | 0
O=C1CSC(c2cccnc2)N1c1cccc(Cl)c1 (stereo not drawn) | 7 | -8 | -18 | 13*
O=C(Nc1cccc(C(F)(F)F)c1)c1cccnc1N1CCN(c2ccccc2)CC1 | -8 | -1 | 88*[fluorescence artefact?] | -4
COc1ccccc1CNC(=O)c1cc2ccccc2o1 | -4 | · | · | ·
CC1CCN(C(=O)c2ccccc2NC(=O)c2cccc(S(=O)(=O)N(C)C)c2)CC1 | -8 | · | · | ·
Cc1cc2ccccc2cc1C(=O)c1ccccc1 | -3 | · | · | ·
CCOc1cc(/C=N/NS(=O)(=O)c2ccc(OC)cc2)ccc1OCCN1CCOCC1 | -6 | -1 | 3 | -6
CC(C)c1ccc(OC(=O)NCCO)cc1 | 3 | 41* | -4 | -3
O=C(Nc1ccc(S(=O)(=O)Nc2ncccn2)cc1)c1ccc2ncsc2c1 | -12 | -63 | 81* | ·
N#CC(C#N)=C1C=C2C=C(N3CCCCCC3)CCC2CC1 (stereo not drawn) | -37 | -255 | -9 | 1
O=c1cnnc(N/N=C/c2c[nH]c3ccccc23)[nH]1 | -5 | 99* | -6 | -5
COc1ccc(Cc2noc(CN(C)C3CC(C)(C)NC(C)(C)C3)n2)cc1OC | 2 | 6 | -13 | -2
COc1ccc(/C=C/C(=O)NCC2COc3ccccc3O2)cc1OC (stereo not drawn) | -9 | -9 | 0 | 9.5*
Nc1nc2ccccc2n1/N=C/c1ccc([N+](=O)[O-])s1 | 5 | -8 | -21 | 6
O=C(Nc1sc2c(c1C(=O)c1ccc(Cl)cc1)CCCC2)c1cccnc1 | -7 | -13 | 71* | 6
